High-throughput results from PubChem BioAssay.
AmpC det inh – Promiscuous and Specific Inhibitors of AmpC Beta-Lactamase (assay with detergent). hit rate 0.09% among 71,000. purified AmpC, nitrocefin hydrolysis with detergent. Potency, µM (titrated, usually from 28.7 µM). AID 584, 2007. P00811; active = well fitted curve in the direction sought with a large enough effect; inconclusive = small, poorly fitted or top-dose-only effect
Target sequence (P00811 whole entry, looked up): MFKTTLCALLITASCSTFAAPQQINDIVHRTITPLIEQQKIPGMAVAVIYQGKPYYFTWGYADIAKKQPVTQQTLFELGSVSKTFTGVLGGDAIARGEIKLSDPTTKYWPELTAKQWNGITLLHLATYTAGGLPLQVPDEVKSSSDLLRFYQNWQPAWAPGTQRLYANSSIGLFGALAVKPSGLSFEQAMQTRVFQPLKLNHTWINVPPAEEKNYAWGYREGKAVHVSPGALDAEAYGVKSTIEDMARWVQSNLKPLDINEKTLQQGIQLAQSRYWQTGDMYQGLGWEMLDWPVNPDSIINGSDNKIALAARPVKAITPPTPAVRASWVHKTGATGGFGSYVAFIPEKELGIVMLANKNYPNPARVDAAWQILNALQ
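E. coli AmpC (5.3 nM) in 20 mM phosphate pH 7.0 with 0.01% Triton X-100, preincubated 15 min RT with compound; nitrocefin (2 uL of 800 uM stock) hydrolysis followed by 480 nm absorbance every 20 s over 4 min.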
AmpC nodet inh – Promiscuous and Specific Inhibitors of AmpC Beta-Lactamase (assay without detergent); hit rate 1.8% among 71,000; AmpC nitrocefin hydrolysis, absorbance 480 nm, no detergent; Potency, µM (highest dose often 28.7 µM); P00811; AID 585, 2007
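Enzyme, pH 7.0 phosphate. Compound titrations were pre-incubated with AmpC for 15 min at room temperature before nitrocefin (stock 800 uM) addition; product formation was recorded at 480 nm every 20 s for 4 min.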
Prx2 Sm inh – Schistosoma Mansoni Peroxiredoxins (Prx2). S. mansoni Prx2 activity coupled to TGR/GSH (TGR is thioredoxin glutathione reductase), NADPH fluorescence loss, qHTS. Potency, µM. hit rate 0.07% among 65,000
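qHTS, coupled TGR/Prx2 format; 15 min compound preincubation at RT; reaction started with H2O2 (2.5 mM aliquot); kinetic NADPH fluorescence decrease, ex 365/em 450 nm.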
LT uptake inh – qHTS Assay for Anthrax Lethal Toxin Internalization; AID 912, 2007; hit rate 0.67% among 70,000; Cells, anthrax lethal toxin internalization, FRET ratio (460/530); Potency, µM (top dose mostly 40 µM), usual class: inhibitors; also: nearly all actives have a fitted effect of over 50% in size
A number is an active result; [ ] = another dose, or the depositor's remark. Hits are enriched below; roughly 2.6% of the tested compounds scored in any of these assays. Unless noted, calls follow the shape of the full dose curve.

What do the screens show for `O=C(O)c1ccc2cc(-c3ccc(O)c(C45CC6CC(CC(C6)C4)C5)c3)ccc2c1`?
LT uptake inh: 10µM

What do the screens show for `COc1ccc(-n2c(Cc3cc(=O)[nH]c(=O)[nH]3)nnc2SCC(=O)Nc2ccccc2)cc1`?
AmpC det inh: inactive; AmpC nodet inh: inconclusive; Prx2 Sm inh: inactive; LT uptake inh: inconclusive

What do the screens show for `Cc1noc(C)c1-c1cc(NCCN2CCOCC2)ncn1`?
AmpC det inh: inactive; AmpC nodet inh: inactive; Prx2 Sm inh: inactive; LT uptake inh: inconclusive

What do the screens show for `O=C(Nc1nc(-c2cccs2)c(-c2ccccc2)s1)c1ccco1`?
AmpC det inh: inactive; AmpC nodet inh: inactive; Prx2 Sm inh: inactive; LT uptake inh: 13µM

What do the screens show for `CC(C)[C@@H](CC(=O)N[C@@H]1CCCC[C@H]1C(=O)N[C@H](CC(=O)N[C@@H](CCC(=O)O)CC(=O)O)Cc1ccccc1)NC(=O)C[C@H](Cc1ccccc1)NC(=O)[C@@H]1CNCC[C@H]1N`?
AmpC det inh: inactive; AmpC nodet inh: inactive; Prx2 Sm inh: inactive; LT uptake inh: inactive

Results for Cc1ccccc1-c1nc(CN2CCC(C(=O)NCCCN3CC(C)CC(C)C3)CC2)c(C)o1 (stereo not drawn) ?
AmpC det inh: inactive; AmpC nodet inh: inactive; Prx2 Sm inh: inactive; LT uptake inh: 2.51µM

Results for Cc1ccccc1-c1cc(N(C)C)ncn1 ?
AmpC det inh: inactive; AmpC nodet inh: inactive; Prx2 Sm inh: inactive; LT uptake inh: inactive

How did COc1ccc2c(c1)CCc1c(C(=O)NCc3ccc(F)cc3)noc1-2 do in these assays?
AmpC det inh: inactive; AmpC nodet inh: 3.98µM[single pt active]; Prx2 Sm inh: inactive; LT uptake inh: inconclusive

How did Cc1ccc(C2CC(c3ccccc3C)n3nc(N)nc3N2)cc1 (stereo not drawn) do in these assays?
AmpC det inh: inactive; AmpC nodet inh: 3.98µM[single pt active]; Prx2 Sm inh: inactive; LT uptake inh: inactive

Results for OCCN1CCN(C(c2cccs2)c2ccc3cccnc3c2O)CC1 (stereo not drawn) ?
AmpC det inh: inactive; AmpC nodet inh: 13µM; Prx2 Sm inh: inactive; LT uptake inh: inconclusive

Results for Oc1ccc(Cl)cc1Cc1cc(Cl)ccc1O ?
AmpC det inh: inactive; AmpC nodet inh: inconclusive; LT uptake inh: 15.8µM

What do the screens show for `CCN1CCCC1CNC(=O)C1CCN(Cc2nc(-c3cccc(Br)c3)oc2C)CC1` (stereo not drawn)?
AmpC det inh: inactive; AmpC nodet inh: inactive; Prx2 Sm inh: inactive; LT uptake inh: 6.31µM

Results for Nc1nc(SCC(=O)c2ccc(Oc3ccccc3)cc2)n[nH]1 ?
AmpC det inh: inactive; AmpC nodet inh: 10µM; Prx2 Sm inh: inactive; LT uptake inh: inconclusive

Results for O=C(Nc1ccccc1)C1=C(O)CC(c2ccco2)CC1=Nc1ccccc1 (stereo not drawn) ?
AmpC det inh: inactive; AmpC nodet inh: 7.94µM; Prx2 Sm inh: inactive; LT uptake inh: inactive

Results for COc1ccccc1OCC(=O)Nc1oc(-c2ccccc2)c(-c2ccccc2)c1C#N ?
AmpC det inh: inactive; AmpC nodet inh: inactive; Prx2 Sm inh: inactive; LT uptake inh: inactive

How did c1ccc(C2=NN[C@@H]3c4ccccc4-c4ccccc4N3C2)cc1 do in these assays?
AmpC det inh: inactive[5.75 µM]; AmpC nodet inh: inactive[5.75 µM]; Prx2 Sm inh: inactive; LT uptake inh: inactive[8 µM]

What do the screens show for `CCCC/C=C/C(NC(=O)c1ccco1)c1ccccc1` (stereo not drawn)?
AmpC det inh: inactive; AmpC nodet inh: inconclusive; Prx2 Sm inh: inactive; LT uptake inh: inactive

How did N#Cc1cc2ccccc2nc1SCC(=O)Nc1ccc(S(=O)(=O)N2CCCC2)cc1 do in these assays?
AmpC det inh: inactive; AmpC nodet inh: 5µM; Prx2 Sm inh: inactive; LT uptake inh: inactive

How did C=C1CC[C@@H]2[C@](C)(CC[C@@H](O)[C@]2(C)CO)[C@@H]1C/C=C1/C(=O)OC[C@H]1O do in these assays?
AmpC det inh: inactive; AmpC nodet inh: inactive; Prx2 Sm inh: inactive; LT uptake inh: inconclusive

Results for CC(N)=O ?
AmpC det inh: inactive; AmpC nodet inh: inactive; Prx2 Sm inh: inactive

Results for Cc1cc(NC(=O)C2CC(c3ccc(F)cc3)=NO2)no1 (stereo not drawn) ?
AmpC det inh: inactive; AmpC nodet inh: 4µM[single pt active]; Prx2 Sm inh: inactive; LT uptake inh: inactive

What do the screens show for `Cc1ccc(Cn2ccc(NC(=O)c3cc(-c4ccc(Cl)cc4)on3)n2)cc1`?
AmpC det inh: inactive; AmpC nodet inh: inactive; Prx2 Sm inh: inactive; LT uptake inh: inactive

What do the screens show for `Oc1cc(Cl)c(Cl)cc1Cl`?
AmpC det inh: inactive; AmpC nodet inh: inactive; LT uptake inh: inconclusive
